Measured values: ChEMBL document CHEMBL2218924, “A broad activity screen in support of a chemogenomic map for kinase signalling research and drug discovery” (Biochem J, 2013)

The compounds below were run against T1, Aurora kinase C (Homo sapiens) (UniProt Q9UQB9). Conditions: at 1 µM.
T1 sequence (whole entry): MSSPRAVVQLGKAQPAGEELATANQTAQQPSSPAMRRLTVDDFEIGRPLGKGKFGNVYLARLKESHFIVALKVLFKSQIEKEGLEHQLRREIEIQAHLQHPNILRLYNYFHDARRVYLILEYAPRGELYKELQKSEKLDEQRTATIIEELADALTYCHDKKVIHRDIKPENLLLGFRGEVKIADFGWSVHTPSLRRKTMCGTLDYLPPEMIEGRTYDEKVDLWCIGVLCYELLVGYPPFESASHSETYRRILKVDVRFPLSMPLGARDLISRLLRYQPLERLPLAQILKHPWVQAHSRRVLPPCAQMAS

| Compound | residual activity [%] |
| --- | --- |
| O=C1NC(=O)C(c2c[nH]c3ccccc23)=C1c1c[nH]c2ccccc12 | 114 |
| Nc1ncnc2c1cnn2-c1ccccc1 | 97 |
| c1ccc(-c2cnc(Nc3ccc(OCCN4CCCC4)cc3)s2)cc1 | 110 |
| O=S(=O)(NCCNC/C=C/c1ccc(Br)cc1)c1cccc2cnccc12 | 80 |
| CCOc1nc(NC(=O)Cc2cc(OC)ccc2OC)cc(N)c1C#N | 78 |
| O=C1Cc2c([nH]c3ccc(Br)cc23)-c2ccccc2N1 | 76 |
| O=C1C(Cl)=C(N2C(=O)CCC2=O)C(=O)c2ccccc21 | 67 |
| Fc1ccc(-c2nc3n(c2-c2ccncc2)CCS3)cc1 | 98 |
| COc1ccc(CNC(=O)Nc2ncc([N+](=O)[O-])s2)cc1 | 75 |

Each compound was assayed against T1, Aurora kinase C (Homo sapiens). Conditions: at 10 µM.

| Compound | residual activity [%] |
| --- | --- |
| O=S(=O)(c1cccc2cnccc12)N1CCCNCC1 | 59 |
| Nc1nccc(-c2c(-c3ccc(F)cc3)ncn2C2CCNCC2)n1 | 78 |
| COc1ccc2c(c1)c(C1=C(c3c[nH]c4ccccc34)C(=O)NC1=O)cn2CCCN(C)C | 59 |
| O=C1NC(=O)C(c2cn(CCCn3ccnc3)c3ccccc23)=C1Nc1ccccc1 | 67 |
| Nc1ncnc2c1cnn2-c1ccccc1 | 53 |
| c1ccc(-c2cnc(Nc3ccc(OCCN4CCCC4)cc3)s2)cc1 | 47 |
| O=S(=O)(NCCNC/C=C/c1ccc(Br)cc1)c1cccc2cnccc12 | 22 |
| O=C(Nc1ccc(Cl)cc1)c1ccccc1NCc1ccncc1 | 70 |
| O=C1Cc2c([nH]c3ccc(Br)cc23)-c2ccccc2N1 | 71 |
| O=C1C(Cl)=C(N2C(=O)CCC2=O)C(=O)c2ccccc21 | 62 |
| Fc1ccc(-c2nc3n(c2-c2ccncc2)CCS3)cc1 | 95 |
| COc1ccc(CNC(=O)Nc2ncc([N+](=O)[O-])s2)cc1 | 78 |

What follows are compounds tested against Tyrosine-protein kinase receptor UFO (Homo sapiens) (UniProt P30530). Conditions: at 1 µM.
Sequence of Tyrosine-protein kinase receptor UFO (Homo sapiens) (P30530 whole entry): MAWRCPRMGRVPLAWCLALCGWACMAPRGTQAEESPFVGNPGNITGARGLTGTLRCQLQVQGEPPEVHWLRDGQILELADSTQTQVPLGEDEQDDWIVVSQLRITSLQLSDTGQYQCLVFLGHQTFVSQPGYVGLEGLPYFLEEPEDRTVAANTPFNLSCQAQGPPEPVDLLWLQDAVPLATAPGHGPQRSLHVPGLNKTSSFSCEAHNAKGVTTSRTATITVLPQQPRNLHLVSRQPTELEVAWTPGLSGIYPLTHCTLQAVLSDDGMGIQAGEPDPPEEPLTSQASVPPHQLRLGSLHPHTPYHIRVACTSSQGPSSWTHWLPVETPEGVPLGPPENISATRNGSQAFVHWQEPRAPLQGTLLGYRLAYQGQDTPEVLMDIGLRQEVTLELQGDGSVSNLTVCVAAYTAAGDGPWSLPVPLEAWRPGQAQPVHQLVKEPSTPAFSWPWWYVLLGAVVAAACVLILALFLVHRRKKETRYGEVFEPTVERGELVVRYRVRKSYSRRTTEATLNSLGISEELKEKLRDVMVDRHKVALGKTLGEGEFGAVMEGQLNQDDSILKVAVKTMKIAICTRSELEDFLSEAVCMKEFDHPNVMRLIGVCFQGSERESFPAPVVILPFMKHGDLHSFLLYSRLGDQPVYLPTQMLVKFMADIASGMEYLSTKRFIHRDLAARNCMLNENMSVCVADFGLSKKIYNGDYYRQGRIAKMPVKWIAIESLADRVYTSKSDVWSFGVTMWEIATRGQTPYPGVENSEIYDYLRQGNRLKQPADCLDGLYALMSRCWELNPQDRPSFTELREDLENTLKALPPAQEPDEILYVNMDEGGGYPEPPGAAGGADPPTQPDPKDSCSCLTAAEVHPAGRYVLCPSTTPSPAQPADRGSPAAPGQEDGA

| Compound | residual activity [%] |
| --- | --- |
| Cc1cc(C)c(/C=C2\C(=O)Nc3ccccc32)[nH]1 | 31 |
| O=C(Nc1nc2ccccc2n1CCN1CCOCC1)c1cccc([N+](=O)[O-])c1 | 75 |
| CCN1/C(=C/C(C)=O)Sc2ccc(OC)cc21 | 77 |
| COc1ccc(COc2ccc(Cc3cnc(N)nc3N)cc2OC)cc1 | 80 |
| COc1cc2c(cc1OC)-c1n[nH]c(Nc3cccc(F)c3)c1C2 | 71 |
| NC(=O)c1cccc(-c2cc(Nc3ccc(OC(F)(F)F)cc3)ncn2)c1 | 89 |
| NCCNc1ncc(C(N)=O)c(Nc2cccc(C(F)(F)F)c2)n1 | 74 |
| O=c1cc(N2CCNCC2)oc2c(-c3ccccc3)cccc12 | 80 |
| CSc1nc(-c2ccc(F)cc2)c(-c2ccnc(NC(C)c3ccccc3)c2)[nH]1 (stereo not drawn) | 101 |
| CCOC(=O)c1c(C)[nH]c(/C=C2\C(=O)Nc3ccccc32)c1C | 84 |
| COc1ccc(Cl)cc1NC(=O)Nc1cc(C)nc2ccccc12 | 98 |

Each compound was assayed against Tyrosine-protein kinase receptor UFO (Homo sapiens) (UniProt P30530). Conditions: at 10 µM.

| Compound | residual activity [%] |
| --- | --- |
| O=C1NC(=O)C(c2c[nH]c3ccccc23)=C1c1c[nH]c2ccccc12 | 56 |
| Cc1cc(C)c(/C=C2\C(=O)Nc3ccccc32)[nH]1 | 21 |
| N#C/C(=C\c1ccc(O)c(O)c1)C(=O)NCc1ccccc1 | 77 |
| O=C(Nc1nc2ccccc2n1CCN1CCOCC1)c1cccc([N+](=O)[O-])c1 | 78 |
| COc1ccc2c(c1)c(C1=C(c3c[nH]c4ccccc34)C(=O)NC1=O)cn2CCCN(C)C | 40 |
| O=C1NC(=O)C(c2cn(CCCn3ccnc3)c3ccccc23)=C1Nc1ccccc1 | 66 |
| Oc1cccc(-c2nc(N3CCOCC3)c3oc4ncccc4c3n2)c1 | 86 |
| CCN1/C(=C/C(C)=O)Sc2ccc(OC)cc21 | 75 |
| COc1ccc(COc2ccc(Cc3cnc(N)nc3N)cc2OC)cc1 | 74 |
| COc1cc2c(cc1OC)-c1n[nH]c(Nc3cccc(F)c3)c1C2 | 50 |
| NC(=O)c1cccc(-c2cc(Nc3ccc(OC(F)(F)F)cc3)ncn2)c1 | 76 |
| NCCNc1ncc(C(N)=O)c(Nc2cccc(C(F)(F)F)c2)n1 | 58 |
| O=c1cc(N2CCNCC2)oc2c(-c3ccccc3)cccc12 | 76 |
| CSc1nc(-c2ccc(F)cc2)c(-c2ccnc(NC(C)c3ccccc3)c2)[nH]1 (stereo not drawn) | 85 |
| O=C1C(Cl)=C(N2C(=O)CCC2=O)C(=O)c2ccccc21 | 80 |
| CCOC(=O)c1c(C)[nH]c(/C=C2\C(=O)Nc3ccccc32)c1C | 81 |
| COc1ccc(Cl)cc1NC(=O)Nc1cc(C)nc2ccccc12 | 88 |
| O=C1Nc2ccccc2/C1=C\c1c(Cl)[nH]c2ccccc12 | 58 |

What follows are compounds tested against Protein-tyrosine kinase 6 (Homo sapiens) (UniProt Q13882). Conditions: at 1 µM.
Sequence of Protein-tyrosine kinase 6 (Homo sapiens) (Q13882 whole entry, looked up): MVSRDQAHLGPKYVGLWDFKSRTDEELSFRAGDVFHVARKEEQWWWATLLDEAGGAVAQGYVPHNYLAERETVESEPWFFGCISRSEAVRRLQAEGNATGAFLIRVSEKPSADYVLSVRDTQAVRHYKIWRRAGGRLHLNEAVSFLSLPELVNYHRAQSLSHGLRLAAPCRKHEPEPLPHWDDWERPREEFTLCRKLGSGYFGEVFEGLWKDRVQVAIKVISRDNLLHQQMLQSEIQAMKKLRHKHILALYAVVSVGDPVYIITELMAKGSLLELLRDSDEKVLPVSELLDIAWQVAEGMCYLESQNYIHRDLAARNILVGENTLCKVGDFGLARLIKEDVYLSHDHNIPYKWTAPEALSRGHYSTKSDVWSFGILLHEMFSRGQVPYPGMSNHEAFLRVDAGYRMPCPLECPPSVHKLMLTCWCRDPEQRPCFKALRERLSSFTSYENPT

| Compound | residual activity [%] |
| --- | --- |
| Cc1cc(C)c(/C=C2\C(=O)Nc3ccccc32)[nH]1 | 103 |
| COc1ccc2c(c1)c(C1=C(c3c[nH]c4ccccc34)C(=O)NC1=O)cn2CCCN(C)C | 98 |
| Nc1ncnc2c1cnn2-c1ccccc1 | 98 |
| CCOc1nc(NC(=O)Cc2cc(OC)ccc2OC)cc(N)c1C#N | 60 |
| N#C/C(=C1/Nc2ccccc2S1)c1ccnc(NCCc2cccnc2)n1 | 60 |
| O=C(Nc1ccc(Cl)cc1)c1ccccc1NCc1ccncc1 | 21 |
| COc1cc2c(cc1OC)-c1n[nH]c(Nc3cccc(F)c3)c1C2 | 78 |
| NCCNc1ncc(C(N)=O)c(Nc2cccc(C(F)(F)F)c2)n1 | 74 |
| O=C1Cc2c([nH]c3ccc(Br)cc23)-c2ccccc2N1 | 95 |
| O=C1Cc2c([nH]c3ccc([N+](=O)[O-])cc23)-c2ccccc2N1 | 111 |
| O=c1c(-c2ccc(F)cc2)c(-c2ccncc2)[nH]n1-c1ccc(Cl)cc1 | 59 |
| O=c1cc(N2CCOCC2)oc2c(-c3ccccc3)cccc12 | 101 |
| COc1ccc(CNC(=O)Nc2ncc([N+](=O)[O-])s2)cc1 | 24 |
